High-throughput results: PubChem BioAssay, several laboratories
PREPL inh = PREPL enzyme inhibitors, primary screen, biochemical, fluorescence polarization; recombinant PREPL, fluorescence polarization activity-based probe; inhibition, % at 5.96 µM; 320,000 compounds, 0.68% hits; AID 2751, 2010; in the data active = inhibition above about 43%
TMEM16A act = TMEM16A chloride channel activators or potentiators, primary screen, cell-based, HTS; AID 623877, 2012; HEK293 TMEM16A/YFP-H148Q/I152L, iodide quench fluorescence; stronger effect = lower value; 340,000 compounds, 0.3% hits; B-score at 10 µM; Anoctamin-1 (Mus musculus), Q8BHY3;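 active = fluorescence-ratio B-score plate-corrected deviation score at least 3 library SD below zero, with starting fluorescence score within 5 deviations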;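 also: channel opened by trigger with iodide after compound preincubation; score built on the fluorescence ratio of max minus min over baseline; more negative score means more quench and so TMEM16A activation or potentiation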
TMEM16A inh = TMEM16A chloride channel inhibitors, primary screen, cell-based, HTS; HEK293 TMEM16A/YFP iodide influx fluorescence, ionomycin; 310,000 compounds, 1.2% hits; normalized B-score (activity score, 25-100; higher = stronger inhibition) at 10 µM;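 active = ratio plate-corrected score three or more library SD toward inhibition, starting fluorescence score within five deviations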;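 also: score derived from kinetic fluorescence span divided by baseline fluorescence per well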
PP1 inh = PP1-alpha phosphatase inhibitors, primary screen, counter-screen for PP5 inhibitor project, biochemical, fluorescence, OMFP substrate, single point. 320,000 compounds, 0.9% hits. inhibition, % at 6.7 µM. purified PP1alpha. Serine/threonine-protein phosphatase PP1-alpha catalytic subunit (Homo sapiens), P62136;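 active = inhibition above the mean inhibition of all tested compounds plus 3 SD, computed separately for each screening campaign, cut at about 15% in these data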
PP5 primary = PP5 phosphatase inhibitors, primary screen, biochemical, fluorescence | Serine/threonine-protein phosphatase 5 (Homo sapiens), P53041 | purified PP5c, OMFP substrate fluorescence | inhibition, % at 6.7 µM | 320,000 compounds, 0.18% hits | AID 1987, 2009;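 active = inhibition above the campaign's mean inhibition across all tested compounds plus 3 SD, cut at about 9.5% in these data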
Target sequence (P53041 whole entry, looked up): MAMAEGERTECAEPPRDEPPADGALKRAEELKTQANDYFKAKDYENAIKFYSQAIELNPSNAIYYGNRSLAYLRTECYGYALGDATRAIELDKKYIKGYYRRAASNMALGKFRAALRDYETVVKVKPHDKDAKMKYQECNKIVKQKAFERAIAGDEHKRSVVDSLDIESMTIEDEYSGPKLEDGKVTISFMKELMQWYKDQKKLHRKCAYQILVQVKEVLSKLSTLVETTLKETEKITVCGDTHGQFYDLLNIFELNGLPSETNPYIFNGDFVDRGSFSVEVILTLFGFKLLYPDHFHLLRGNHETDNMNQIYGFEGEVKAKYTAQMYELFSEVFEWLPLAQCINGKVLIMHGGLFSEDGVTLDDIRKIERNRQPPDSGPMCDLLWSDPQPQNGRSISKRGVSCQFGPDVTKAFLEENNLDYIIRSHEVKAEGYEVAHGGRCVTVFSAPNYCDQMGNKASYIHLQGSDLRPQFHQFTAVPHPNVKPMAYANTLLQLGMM
FID counter = compounds displacing fluorescent DNA intercalator, primary screen, artefact control for HCV NS3 helicase inhibitor project, biochemical, FID fluorescence; DNA fluorescent intercalator displacement; inhibition, % at 7.9 µM; 290,000 compounds, 0.17% hits; in the data active = inhibition above about 37%;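 also: higher means more ethidium bromide displaced from hairpin DNA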
TMEM16A reconf = TMEM16A chloride channel inhibitors, confirmation, cell-based, re-confirmation; shares compounds with TMEM16A inh; HEK293 TMEM16A/YFP-H148Q, iodide quench fluorescence; ionomycin added to raise cell calcium; inhibition, % at 10 µM; 2,300 compounds, 39% hits;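 active = mean duplicate percent inhibition, scaled so buffer wells are 0 and the reference blocker 100, over three buffer SD above buffer mean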
TMEM16A Ca cntr = calcium mobilization in TMEM16A/YFP HEK293 cells, confirmation, counter-screen for TMEM16A inhibitor project; shares compounds with TMEM16A inh; Fluo4 calcium mobilization; calcium response (% of ionomycin), % at 10 µM; 2,300 compounds, 2% hits;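 active = duplicate-averaged calcium signal over 20% of the ionomycin maximum, relative to buffer baseline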;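 also: each well's signal is peak minus trough fluorescence divided by its pre-addition baseline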
YFP-HEK293 quench = iodide YFP quench changes in parental YFP-HEK293, counter-screen for TMEM16A inhibitor project, cell-based; ionomycin; 2,300 tested, under 10 active; shares compounds with TMEM16A inh; YFP ratio F(max-min)/F0 at 10 µM; AID 652233, 2013;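 active = yellow fluorescent protein signal ratio exceeding the buffer control mean by over 5 SD of those controls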;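 also: ratio is mean of duplicate wells from kinetic YFP trace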
ClC-1 inh = ClC-1 chloride channel inhibition, selectivity assay for TMEM16A inhibitor project, cell-based, voltage-dependent ClC-1. shares compounds with TMEM16A inh. CHO ClC-1-YFP, iodide influx fluorescence quench; iodide control reads 0, buffer control 100. ratio percent, % at 10 µM. 2,300 tested, under 10 active;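 active = duplicate-mean ratio percent above the mean of iodide-only control wells, which defines zero, plus 5 of their SD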;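 also: higher percent means stronger block of ClC-1 iodide influx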
A number is an active result; i = inactive; nt = not tested or not shown. Compounds with a hit are over-represented: about 2.7% of the library has one in this group of screens.

SMILES | PREPL inh | TMEM16A act | TMEM16A inh | PP1 inh | PP5 primary | FID counter | TMEM16A reconf | TMEM16A Ca cntr | YFP-HEK293 quench | ClC-1 inh
O=C(CN1C(=O)C2CCCCC2C1=O)Nc1cc([N+](=O)[O-])ccc1F (stereo not drawn) | i | i | nt | i | i | nt | nt | nt | nt | nt
O=C(NNC1=C(C(=O)C(F)(F)F)CCC1)c1ccc(Cl)cc1 | i | i | 25 | i | i | i | 24% | i | i | i
CC(C)CC(=NNC(=O)c1ccncc1)c1cc(Cl)ccc1O | nt | i | nt | nt | nt | nt | nt | nt | nt | nt
O=C(O)c1cc(-c2c[nH]c3ccccc23)nc2ccc3ccccc3c12 | i | i | i | i | i | i | nt | nt | nt | nt
O=C(Nc1cc(Cl)cc(Cl)c1)c1cccc(OC(F)F)c1 | i | i | 100 | i | i | i | 43.0% | i | i | i
O=C1OC(c2ccccc2)=N/C1=C/c1cccc(OC(=O)c2cccs2)c1 | i | i | 25 | i | i | i | i | i | i | i
NS(=O)(=O)c1ccc(NC(=S)NCCc2ccccc2)cc1 | i | i | i | i | i | i | nt | nt | nt | nt
Cc1cc(C)c(S(=O)(=O)N2CCN(C(=O)c3ccc(-n4nc(C)c(Cl)c4C)cc3)CC2)c(C)c1 | nt | i | nt | nt | nt | nt | nt | nt | nt | nt
FC(F)C(F)(F)c1cc(-c2ccc(Cl)cc2)n[nH]1 | i | i | 100 | i | i | i | 97% | i | i | i
COc1ccc(Br)cc1/C(C)=N/NC1=NCCN1 | i | i | 100 | i | i | i | 20% | i | i | i
CCN(CC)S(=O)(=O)c1cc(C(=O)Nc2ccncc2)ccc1Cl | i | i | 100 | i | i | i | i | i | i | i
O=C(CN1CCCC1c1cccs1)Nc1cccc(S(=O)(=O)N2CCCC2)c1 (stereo not drawn) | i | i | nt | i | i | nt | nt | nt | nt | nt
O=C(Nc1cccc(C(F)(F)F)c1)c1ccc(Cn2cc(Br)cn2)o1 | i | i | 100 | i | i | i | 49.0% | i | i | i
Cc1oc2c(c(C)cc3oc(=O)c(CC(=O)NCCCO)c(C)c32)c1C | i | i | i | i | i | i | i | i | i | i
CCOCC(=O)Nc1cc(C(F)(F)F)ccc1Oc1cccc(Br)c1 | i | i | 25 | i | i | i | 18% | i | i | i
CC1CCN(C(=O)c2cc(-c3ccc4c(c3)OCO4)on2)CC1 | i | i | i | i | i | i | i | i | i | i
COc1ccc(S(=O)(=O)N2CCOCC2)cc1NC(=O)CSc1nnc(C2CC2)n1N | i | i | i | i | i | i | nt | nt | nt | nt
Cc1cc(NC(=O)c2cc(C(C)C)on2)no1 | i | i | 25 | i | i | i | i | i | i | i
Cc1ccc(CN2CCc3c(OCc4ccc(F)cc4)cccc3C2=O)cc1 | i | i | i | i | i | i | nt | nt | nt | nt
Cn1nccc1C(=O)NC1CCCc2c1cnn2-c1ccc(C(C)(C)C)cc1 (stereo not drawn) | i | i | 25 | i | i | i | 28% | i | i | i
COc1ccc(-c2csc(NC(=O)Cc3ccccc3F)n2)cc1OC | i | i | 100 | i | i | i | i | i | i | i
Cc1ccc(C2(C)NC(=O)N(CC(=O)N(Cc3ccccc3)C(C)(C)C)C2=O)cc1 (stereo not drawn) | i | i | i | i | i | i | nt | nt | nt | nt
NC(=S)n1[nH]c(-c2ccc([N+](=O)[O-])cc2)c(N=Nc2cccc(Cl)c2)c1=O | nt | i | nt | nt | nt | i | nt | nt | nt | nt
CCCCOC(=O)C1=C(C)Nc2ncnn2C1c1ccc(OCC)c(OC)c1 (stereo not drawn) | i | i | 25 | i | i | i | i | i | i | i
CC(=O)Nc1ccc(C(=O)N/N=C(\C)CC(=O)Nc2ccc(OCc3ccccc3)cc2)cc1 | i | i | i | i | i | i | nt | nt | nt | nt
SMILES | PREPL inh | TMEM16A act | TMEM16A inh | PP1 inh | PP5 primary | FID counter | TMEM16A reconf | TMEM16A Ca cntr | YFP-HEK293 quench | ClC-1 inh
Cc1ccsc1C(=O)OCc1csc(-c2ccccc2)n1 | i | i | 100 | i | i | i | 16% | i | i | i
COc1ccc(S(=O)(=O)N(CCC(N)=O)Cc2ccco2)cc1OC | i | i | i | i | i | i | nt | nt | nt | nt
CCC(C)n1c(C)nc2c(c1=O)c1nc3ccccc3nc1n2CCC1=CCCCC1 (stereo not drawn) | i | i | 25 | i | i | i | 21.5% | i | i | i
Cc1ccc(S(=O)(=O)CC(=O)Nc2ncc([N+](=O)[O-])s2)cc1 | i | i | 25 | i | i | i | 38.5% | i | i | i
Nc1nc(-c2cc3ccccc3o2)cs1 | i | i | i | i | i | i | nt | nt | nt | nt
COc1ccc(OCCSc2nnc(C)n2-c2ccccc2)cc1 | i | i | 100 | i | i | i | i | i | i | i
Cc1cc(C(=O)OCC(=O)Nc2cccc(S(N)(=O)=O)c2)c(C)o1 | i | i | nt | nt | nt | nt | nt | nt | nt | nt
COc1cc(OC)c(C(=O)Nc2ncn[nH]2)cc1OC | i | i | 100 | i | i | i | i | i | i | i
CN(C)Cc1cc(O)c(CN(C)C)cc1O | i | i | i | i | i | i | i | i | i | i
Nc1nc(=S)ss1 | nt | i | nt | nt | nt | nt | nt | nt | nt | nt
Cc1ccc(S(=O)(=O)N2CCC(C(=O)OCc3ccccc3)CC2)cc1C | i | i | 25 | i | i | nt | i | i | i | i
Cc1c(Cc2ccc3c(c2)OCO3)sc(NC(=O)c2ccccc2)c1C(N)=O | i | i | i | i | i | i | i | i | i | i
O=C(Nc1ccc2nc(-c3ccccc3)[nH]c2c1)c1ccco1 | i | i | i | i | i | i | nt | nt | nt | nt
Nc1cc(=O)[nH]c(SCc2cccc3ccccc23)n1 | i | i | i | i | i | i | nt | nt | nt | nt
CC(Oc1ccccc1)C(=O)Nc1nnc(S(=O)(=O)Nc2ccccc2)s1 (stereo not drawn) | i | i | 100 | i | i | i | i | i | i | i
O=C(COC(=O)Cc1ccc(Cl)cc1)Nc1ccccc1-c1ccccc1 | i | i | i | i | i | i | nt | nt | nt | nt
CN1CCN(c2oc(Cc3cccc4ccccc34)nc2C#N)CC1 | i | i | i | i | i | i | nt | nt | nt | nt
